Bioassay records deposited in PubChem by several laboratories.
Mcl1 Noxa PPI: Mcl-1/Noxa interaction inhibition; TR-FRET Mcl-1/Noxa peptide binding, 2 h; inhibition, % at 21.7 µM; actives 1.5% (n = 220,000); AID 1022;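 active = compounds that cut the protein-peptide binding signal by more than 50% relative to plate controls in a single-dose test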;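 note: His-tagged Mcl-1 with rhodamine Noxa BH3 peptide and terbium anti-His antibody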
Target sequence (Q07820 whole entry, looked up): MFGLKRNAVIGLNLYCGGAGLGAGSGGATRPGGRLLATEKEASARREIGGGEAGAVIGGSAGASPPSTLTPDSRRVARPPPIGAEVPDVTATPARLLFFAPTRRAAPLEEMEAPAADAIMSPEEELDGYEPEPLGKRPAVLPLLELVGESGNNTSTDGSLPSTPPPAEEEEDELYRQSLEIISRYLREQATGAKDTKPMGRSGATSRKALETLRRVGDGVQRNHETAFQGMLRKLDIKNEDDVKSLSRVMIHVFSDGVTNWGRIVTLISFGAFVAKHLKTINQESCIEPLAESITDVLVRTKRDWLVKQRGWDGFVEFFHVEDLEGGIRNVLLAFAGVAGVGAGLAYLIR
14-3-3 Bad PPI: disrupts binding of bovine 14-3-3 zeta to phospho-Bad peptide; P63103; TR-FRET 14-3-3zeta/Dy647-pBad peptide displacement, 1 h; inhibition, % at 21.7 µM; actives 0.71% (n = 220,000); AID 781;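 active = inhibition above about 70%, limit read from the data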
Target sequence (P63103 whole entry, looked up): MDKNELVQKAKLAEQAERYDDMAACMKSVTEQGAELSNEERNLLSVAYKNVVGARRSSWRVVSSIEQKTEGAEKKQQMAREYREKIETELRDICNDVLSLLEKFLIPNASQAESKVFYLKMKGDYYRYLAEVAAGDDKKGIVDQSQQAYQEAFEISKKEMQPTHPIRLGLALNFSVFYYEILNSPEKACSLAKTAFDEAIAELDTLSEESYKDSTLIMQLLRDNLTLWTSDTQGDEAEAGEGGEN
Mcl1-Bid inh: Mcl-1/Bid interaction inhibition; Q07820; TR-FRET Mcl-1/Bid-Dy647 peptide binding, 1536-well; inhibition, % at 21.7 µM; actives 0.97% (n = 220,000); AID 1021;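 active = compounds that cut the binding signal by more than half at the single screening dose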;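 note: His-tagged Mcl-1 with europium anti-His antibody binding Bid BH3 peptide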
p47phox inh: inhibitors of human p47phox binding; P14598; p47phox/p22phox peptide binding, fluorescence polarization, 2 h; inhibition, % at 24.7 µM; actives 0.53% (n = 220,000); AID 1274
Bim-Mcl-1: disrupts Bim peptide binding to human Mcl-1. inhibition, % at 10 µM. actives 0.1% (n = 190,000). Bead-based flow cytometry, Bim peptide-Mcl-1 binding. Q07820; in the data active = inhibition above about 40%
eIF4E 4G PPI: eIF4E/eIF4G interaction inhibition in translation initiation; TR-FRET eIF4E-eIF4GI(517-606) binding, 2 h; actives 0.37% (n = 220,000); inhibition, % at 21.7 µM; P63073+Q04637
Hits are given with their value; 0 = inactive; - = not tested or not shown; + = active, no number; [ ] = another dose, or the depositor's remark. Rows were chosen to be rich in hits. Some 3.3% of all compounds tested hit in one or more screens of this group.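 Rule for the calls, unless noted: active = inhibition above about 30% (limit read from the data); inactive = the rest.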

SMILES | Mcl1 Noxa PPI | 14-3-3 Bad PPI | Mcl1-Bid inh | p47phox inh | Bim-Mcl-1 | eIF4E 4G PPI
CCN1CCCC(Sc2nc3c([nH]2)c(=S)n(C)c(=O)n3C)C1 (centres undefined) | 0 | 0 | 0 | 0 | - | 0
Fc1ccc(C2=Nc3cccc4cccc(c34)N2)cc1 | 0 | 0 | 0 | 0 | 0 | 0
COc1cccc(OCc2cc(/C=N/Nc3ccc(C(=O)O)cc3)ccc2OC)c1 | 67 | 0 | 0 | 0 | - | 0
COc1cc(NC(=O)c2noc3c2CCC3)c(OC)cc1Cl | 63 | 0 | 0 | 0 | 0 | 0
S=C1NC[C@H](c2ccccc2)N1CC1CCCCC1 | 0 | 0 | 0 | 0 | 0 | 0
NCCCC[C@H]1CNC(=O)C(=O)N1CCc1cccc(F)c1 | 0 | 0 | 0 | 0 | - | 0
COc1ccc(/C=C/C(=O)NC(=S)Nc2cc([N+](=O)[O-])ccc2O)cc1OC | 93 | 0 | 0 | 0 | 0 | 0
O=C(NC1(C(F)(F)F)N=C2SCCN2C1=O)c1cccnc1 (centres undefined) | 0 | 0 | 0 | 0 | 0 | 0
CCOC(=O)C1CCCN(c2c(N3CCN(C)CC3)c(=O)c2=O)C1 (centres undefined) | 0 | 0 | 0 | 0 | 0 | 0
CCOC(=O)Cc1ccc(NCc2ccc(Cl)cc2)cc1 | 0 | 0 | 0 | 0 | 0 | 0
CC1CC1C(=O)OCC(=O)Nc1ccc2[nH]c(=O)[nH]c2c1 (centres undefined) | 76 | 0 | 0 | 0 | 0 | 0
O=C(c1cccc(C(F)(F)F)c1)c1c[nH]c(C(=O)NCCCN2CCOCC2)c1 | 0 | 0 | 0 | 0 | 0 | 0
O=C1COc2ccc(C(=O)COC(=O)c3sc4ccccc4c3Cl)cc2N1 | 0 | 0 | 0 | 0 | 0 | 0
O=C1C2C3C=CC(CC3)C2C(=O)N1/N=C/c1ccc(O)c(O)c1 (centres undefined) | 0 | 0 | 0 | 0 | 0 | 0
COC(=O)Cc1c(C(=O)OC)nnn1-c1cccc(C(F)(F)F)c1 | 0 | 0 | 0 | 0 | 0 | 0
O=S(=O)(NCC1CCCO1)c1ccc(S(=O)(=O)N(Cc2ccc(F)cc2)Cc2ccccn2)cc1 (centres undefined) | 0 | 0 | 0 | 0 | 0 | 0
O=C(CN1C(=O)CSc2ccc(S(=O)(=O)N3CCOCC3)cc21)NCc1cccnc1 | 54 | 0 | 0 | 0 | 0 | 0
O=C(CCC(=O)OC(C(=O)c1ccccc1)c1ccccc1)Nc1ccccc1 (centres undefined) | 0 | 87 | 0 | 0 | 0 | 0
CN1CCN(C(=O)C(N)Cc2ccccc2)CC1 (centres undefined) | 0 | 0 | 0 | 0 | 0 | 0
CCC(C)(C)n1nnnc1CN(Cc1ccc(Cl)cc1)Cc1ccco1 | 0 | 0 | 56.9 | 0 | 0 | 0
CCOc1cc(/C=C2\SC(=O)N=C2N)ccc1O | 52 | 0 | 0 | 0 | 0 | 0
C/C(C/C(C)=C1/SC(=S)NC1=O)=C1\SC(=S)NC1=O | 72.6 | 0 | 77.9 | 0 | 0 | 0
O=[N+]([O-])c1cccc(-c2nc3ccc([N+](=O)[O-])cc3[nH]2)c1 | 58.1 | 0 | 0 | 0 | 0 | 0
OC(COc1ccccc1)Cn1c2ccccc2c2ccccc21 (centres undefined) | 0 | 0 | 0 | 0 | 0 | 0
CNS(=O)(=O)c1c(C)cc(C)c(N(C)S(=O)(=O)c2ccccc2)c1C | 0 | 0 | 0 | 0 | 0 | 0
SMILES | Mcl1 Noxa PPI | 14-3-3 Bad PPI | Mcl1-Bid inh | p47phox inh | Bim-Mcl-1 | eIF4E 4G PPI
C=C(C)C(=O)Nc1cccc(C2=NOC3(C2)C[C@@H](C(N)=O)N(C(=O)CC(c2ccccc2)c2ccccc2)C3)c1 (some centres undefined) | 56 | 0 | 0 | 0 | - | 0
O=C(O)CCC(=O)N1N=C(c2ccco2)CC1c1cccs1 (centres undefined) | 0 | 0 | 0 | 0 | 0 | 0
O=S(=O)(c1ccc2c(c1)oc1ccccc12)N1CCOCC1 | 0 | +[fluorescence artefact?] | 0 | 0 | 0 | 0
Cn1c(=O)c2c(nc(NCc3ccc4c(c3)OCO4)n2Cc2ccccc2Cl)n(C)c1=O | 0 | 0 | 0 | 0 | 0 | 0
CCCNS(=O)(=O)c1ccc(-n2cnnn2)c(OC)c1 | 0 | 0 | 0 | 0 | 0 | 0
O=c1cnc2cc([N+](=O)[O-])ccc2[nH]1 | 0 | 0 | 0 | 0 | 0 | 0
COc1ccc2nc(-c3ccccc3)[nH]c2c1 | 0 | 0 | 0 | 0 | 0 | 0
CCCOC(=O)C1[C@H]2C(=O)N(CCCOC)C[C@]23C=C[C@H]1O3 (some centres undefined) | 59 | 0 | 0 | 0 | 0 | 0
Cc1cc(C(=O)CSc2nnc(-c3ccccc3)n2C)c(C)n1C | 0 | 0 | 0 | 0 | 0 | 0
COc1ccc(C(=O)NC(CC(=O)O)c2cc([N+](=O)[O-])ccc2Cl)c(SC)c1 (centres undefined) | 0 | 0 | 0 | 0 | 0 | 0
O=C(C1=C[C@@H](c2coc3ccccc3c2=O)C[C@@H](OCCCCO)O1)N1CCN(Cc2ccc3c(c2)OCO3)CC1 | 0 | 0 | 0 | 0 | 0 | 0
C#CCn1c(=NC(=O)c2sc3ccccc3c2Cl)sc2cc(S(N)(=O)=O)ccc21 | 0 | 77.2[fluorescence artefact?] | 0 | 0 | 0 | 0
Cc1c(O)ccc(/C=N/Nc2nc(-c3cccnc3)nc3ccccc23)c1O | 89 | 0 | 0 | 0 | - | 0
CC(=O)N1c2ccccc2C2(O)N=C(C)SC12 (centres undefined) | 55 | 0 | 0 | 0 | 0 | 0
C/C(=N\NC(=O)c1c(Cl)c(C)nn1C)c1cccc(NC(=O)COc2ccccc2)c1 | 0 | 0 | 60 | 0 | 0 | 0
Cn1cccc1Cc1nnc(SCC(=O)NCC2CCCO2)n1C (centres undefined) | 0 | 0 | 0 | - | 0 | 0
COc1cc(OC)cc(-c2cc3nc(C)c(CCC(=O)O)c(C)n3n2)c1 | 0 | 0 | 61.8 | 0 | 0 | 0
CCOC(=O)c1c(C)oc2cc(Br)c(OC(=O)N3CCOCC3)cc12 | 0 | 0 | 92 | 0 | 0 | 0
CCOc1cc(S(=O)(=O)Nc2ccccc2CC)ccc1Cl | 56 | 0 | 0 | 0 | 0 | 0
C=CCn1c(=NC(=O)c2ccco2)sc2cc(C(=O)OCC)ccc21 | 0 | 0 | 50.9 | 0 | 0 | 0
S=c1[nH]nc(-c2ccc3ccccc3n2)n1-c1ccc2ncccc2c1 | 70.0 | 0 | 0 | 0 | 0 | 0
Cc1cccc(CN2CCN(C(=O)CCc3nnc(C4CCCCC4)o3)CC2)c1 | 0 | 0 | 0 | 0 | 0 | 0
CN(C)S(=O)(=O)N1CCN(c2cccc(Cl)c2)CC1 | 55 | 0 | 0 | 0 | 0 | 0
CC(=O)c1ccc(-n2c(-c3cc(-c4ccco4)[nH]n3)n[nH]c2=S)cc1 | 63 | 0 | 0 | 0 | 0 | 0
Cc1ccc(-c2nnc(SCC(=O)N/N=C/c3ccc(C)s3)n2-c2ccccc2)cc1 | 0 | 0 | 0 | 0 | 0 | 0
S=C(NCc1ccc(Cl)cc1)NC1CCN(Cc2ccccc2)CC1 | 0 | 0 | 74.5 | 0 | 0 | 0
COc1ccc(NC2=NCC(=O)N2Cc2cccs2)cc1 | 0 | 75 | 0 | 0 | 0 | 43
CC1=NN(c2ccccc2)C(=O)/C1=C/C=C/c1ccc(N(C)C)cc1 | 0 | 0 | 0 | 44 | 0 | 0
S=C(Nc1ccccc1Cl)N(Cc1ccccc1)Cc1ccccn1 | 0 | 0 | 0 | 0 | 0 | 0
